Experimental data published in PubChem BioAssay.
Records with an inconclusive call do not appear. The source made the active and inactive calls. Unless noted, the limit is not given here; nearly all actives have IC50 up to about 30 µM.

assay: growth inhibition of DIPG cells – cell-based, MIPE4.0 library, CellTiter-Glo luminescence, qHTS (AID 1347066; cut-off not given, nearly all actives have AC50 up to about 30 µM;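 also: cells exposed to compound for 48 hours before readout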); conditions: SU-DIPG-VI viability, CellTiter-Glo ATP luminescence

Row | SMILES | outcome
1 | NC(=O)c1ncn([C@@H]2O[C@H](CO)[C@@H](O)[C@H]2O)c1O | inactive
2 | CC(C)(C)NC(=O)[C@H]1CC[C@H]2[C@@H]3CC[C@H]4NC(=O)C=C[C@]4(C)[C@H]3CC[C@]12C | inactive
3 | CC(=O)O[C@H]1C[C@@H]2CC[C@@H]3[C@H](CC[C@@]4(C)[C@H]3C[C@H]([N+]3(C)CCCCC3)[C@@H]4OC(C)=O)[C@@]2(C)C[C@@H]1N1CCCCC1 | inactive
4 | CNC[C@H](O)c1ccc(O)c(O)c1 | inactive
5 | Nc1ccc(S(N)(=O)=O)cc1 | inactive
6 | C#C[C@]1(O)CC[C@H]2[C@@H]3CCc4cc(O)ccc4[C@H]3CC[C@@]21C | inactive
7 | C[N+]1(C)[C@@H]2CC(OC(=O)[C@H](CO)c3ccccc3)C[C@H]1[C@@H]1O[C@@H]12 (some centres undefined) | inactive
8 | CC(=O)O[C@]1(C(C)=O)CC[C@H]2[C@@H]3C=C(Cl)C4=CC(=O)[C@@H]5C[C@@H]5[C@]4(C)[C@H]3CC[C@@]21C | inactive
9 | CCC(=O)O[C@]1(C(=O)SCF)[C@H](C)C[C@H]2[C@@H]3C[C@H](F)C4=CC(=O)C=C[C@]4(C)[C@@]3(F)[C@@H](O)C[C@@]21C | inactive
10 | COC(=O)[C@@H]1[C@H]2C[C@H]3c4[nH]c5ccccc5c4CCN3C[C@@H]2CC[C@@H]1O | inactive
11 | CC1(C)O[C@@H]2C[C@H]3[C@@H]4C[C@H](F)C5=CC(=O)C=C[C@]5(C)[C@@]4(F)[C@@H](O)C[C@]3(C)[C@]2(C(=O)CO)O1 | inactive
12 | C#C[C@]1(O)CC[C@H]2[C@@H]3CCc4cc(OC)ccc4[C@H]3CC[C@@]21C | inactive
13 | NC[C@H](O)c1ccc(O)c(O)c1 | inactive
14 | Cc1onc(-c2ccccc2)c1C(=O)N[C@@H]1C(=O)N2[C@@H]1SC(C)(C)[C@@H]2C(=O)O | inactive

assay: JHH-DIPG-1 glioma cell viability, MIPE5.0 library, CellTiter-Glo luminescence, qHTS (AID 1347067; cut-off not given, nearly all actives have AC50 up to about 26 µM;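 also: cells exposed to compound for 48 hours before readout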); conditions: JHH-DIPG-1 glioma viability, CellTiter-Glo ATP luminescence

Row | SMILES | outcome | AC50
15 | NC(=O)c1ncn([C@@H]2O[C@H](CO)[C@@H](O)[C@H]2O)c1O | inactive | 
16 | CCN1CCN(C(=O)N[C@@H](C(=O)N[C@@H]2C(=O)N3C(C(=O)O)=C(CSc4nnnn4C)CS[C@H]23)c2ccc(O)cc2)C(=O)C1=O | inactive | 
17 | CC(C)(C)NC(=O)[C@H]1CC[C@H]2[C@@H]3CC[C@H]4NC(=O)C=C[C@]4(C)[C@H]3CC[C@]12C | inactive | 
18 | CC(=O)O[C@H]1C[C@@H]2CC[C@@H]3[C@H](CC[C@@]4(C)[C@H]3C[C@H]([N+]3(C)CCCCC3)[C@@H]4OC(C)=O)[C@@]2(C)C[C@@H]1N1CCCCC1 | inactive | 
19 | CNC[C@H](O)c1ccc(O)c(O)c1 | inactive | 
20 | Nc1ccc(S(N)(=O)=O)cc1 | inactive | 
21 | C[N+]1(C)[C@@H]2CC(OC(=O)[C@H](CO)c3ccccc3)C[C@H]1[C@@H]1O[C@@H]12 (some centres undefined) | inactive | 
22 | CO[C@@]12[C@H](COC(N)=O)C3=C(C(=O)C(C)=C(N)C3=O)N1C[C@@H]1N[C@@H]12 |  | 3.32 µM (active)
23 | CCC(=O)O[C@]1(C(=O)SCF)[C@H](C)C[C@H]2[C@@H]3C[C@H](F)C4=CC(=O)C=C[C@]4(C)[C@@]3(F)[C@@H](O)C[C@@]21C | inactive | 
24 | COC(=O)[C@@H]1[C@H]2C[C@H]3c4[nH]c5ccccc5c4CCN3C[C@@H]2CC[C@@H]1O | inactive | 
25 | CC1(C)O[C@@H]2C[C@H]3[C@@H]4C[C@H](F)C5=CC(=O)C=C[C@]5(C)[C@@]4(F)[C@@H](O)C[C@]3(C)[C@]2(C(=O)CO)O1 | inactive | 
26 | CCCCC(=O)O[C@]1(C(=O)CO)[C@@H](C)C[C@H]2[C@@H]3CCC4=CC(=O)C=C[C@]4(C)[C@@]3(F)[C@@H](O)C[C@@]21C | inactive | 
27 | C#C[C@]1(O)CC[C@H]2[C@@H]3CCc4cc(OC)ccc4[C@H]3CC[C@@]21C | inactive | 
28 | NC[C@H](O)c1ccc(O)c(O)c1 | inactive | 

assay: growth inhibition of DIPG cells – cell-based, MIPE5.0 library, qHTS (AID 1347068); conditions: SU-DIPG-XXV viability

Row | SMILES | outcome
29 | NC(=O)c1ncn([C@@H]2O[C@H](CO)[C@@H](O)[C@H]2O)c1O | inactive
30 | CCN1CCN(C(=O)N[C@@H](C(=O)N[C@@H]2C(=O)N3C(C(=O)O)=C(CSc4nnnn4C)CS[C@H]23)c2ccc(O)cc2)C(=O)C1=O | inactive
31 | CC(C)(C)NC(=O)[C@H]1CC[C@H]2[C@@H]3CC[C@H]4NC(=O)C=C[C@]4(C)[C@H]3CC[C@]12C | inactive
32 | CC(=O)O[C@H]1C[C@@H]2CC[C@@H]3[C@H](CC[C@@]4(C)[C@H]3C[C@H]([N+]3(C)CCCCC3)[C@@H]4OC(C)=O)[C@@]2(C)C[C@@H]1N1CCCCC1 | inactive
33 | CNC[C@H](O)c1ccc(O)c(O)c1 | inactive
34 | Nc1ccc(S(N)(=O)=O)cc1 | inactive
35 | C[N+]1(C)[C@@H]2CC(OC(=O)[C@H](CO)c3ccccc3)C[C@H]1[C@@H]1O[C@@H]12 (some centres undefined) | inactive
36 | CC(=O)O[C@]1(C(C)=O)CC[C@H]2[C@@H]3C=C(Cl)C4=CC(=O)[C@@H]5C[C@@H]5[C@]4(C)[C@H]3CC[C@@]21C | inactive
37 | CCC(=O)O[C@]1(C(=O)SCF)[C@H](C)C[C@H]2[C@@H]3C[C@H](F)C4=CC(=O)C=C[C@]4(C)[C@@]3(F)[C@@H](O)C[C@@]21C | inactive
38 | O=c1[nH]c(=O)n([C@H]2C[C@H](O)[C@@H](CO)O2)cc1F | inactive
39 | COC(=O)[C@@H]1[C@H]2C[C@H]3c4[nH]c5ccccc5c4CCN3C[C@@H]2CC[C@@H]1O | inactive
40 | CC1(C)O[C@@H]2C[C@H]3[C@@H]4C[C@H](F)C5=CC(=O)C=C[C@]5(C)[C@@]4(F)[C@@H](O)C[C@]3(C)[C@]2(C(=O)CO)O1 | inactive
41 | CCOC(=O)O[C@]1(C(=O)OCCl)CC[C@H]2[C@@H]3CCC4=CC(=O)C=C[C@]4(C)[C@H]3[C@@H](O)C[C@@]21C | inactive
42 | CCCCC(=O)O[C@]1(C(=O)CO)[C@@H](C)C[C@H]2[C@@H]3CCC4=CC(=O)C=C[C@]4(C)[C@@]3(F)[C@@H](O)C[C@@]21C | inactive
43 | C#C[C@]1(O)CC[C@H]2[C@@H]3CCc4cc(OC)ccc4[C@H]3CC[C@@]21C | inactive
44 | NC[C@H](O)c1ccc(O)c(O)c1 | inactive
